# High-throughput results from PubChem BioAssay.
# Shown are actives, neighbours in structure and some others; about 10% of the full set was active somewhere.
# CtBP-E1A inh – qHTS Assay for Inhibitors of the CtBP/E1A Interaction; CtBP / adenovirus E1A interaction (AlphaScreen); AlphaScreen GST-E1A/His-CtBP binding, 1536-well; stronger effect = lower value; activity change, % (concentration not given with the values); 340,000 compounds, 0.49% hits; AID 651724, 2012; in the data active = activity change below about -65%; inconclusive = mostly about -30% to -63%; also: % is scaled to controls: 0 for no effect and ±100 for the full control effect
#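 Steps: dispense buffer (Tris pH 8.0, NaCl 300 mM, TCEP 1 mM, BSA, Tween 20); add 5X protein mix (GST-E1A, His-CtBP, 125 nM each); pin 23 nL compound; 2 h at 37 °C, dark; add 5X beads (50 ug/mL); 1 h; read.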
# JMJD2A Tudor inh – qHTS Assay for Inhibitors of JMJD2A-Tudor Domain; Lysine-specific demethylase 4A (Homo sapiens), O75164; AlphaScreen JMJD2A-Tudor / H3K4me3 peptide binding; Potency, µM (series often up to 114 µM), for inactives: top-dose activity change, negative = inhibition, actives largely listed as inhibitors; 390,000 compounds, 4.4% hits; AID 504339, 2011; also: potency is read from the fitted curve at half-maximal effect; % is scaled to controls: 0 for no effect and ±100 for the full control effect; nearly all actives have a fitted effect of over 50% in size
# G9a block – qHTS Assay for Inhibitors of Histone Lysine Methyltransferase G9a | Histone-lysine N-methyltransferase EHMT2 (Homo sapiens), Q96KQ7 | G9a H3K9 monomethylation, AlphaScreen, 2 h | Potency, µM (highest dose often 102 µM), without a hit: at the top dose activity, negative = inhibition, actives largely listed as inhibitors | 350,000 compounds, 8.8% hits | AID 504332, 2011; also: potency is read from the fitted curve at half-maximal effect; % is scaled to controls: 0 for no effect and ±100 for the full control effect; nearly all actives have a fitted effect of over 75% in size
#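 Enzyme 20 nM + cpd, 15 min RT; add b-H3K9 pep 500 nM / SAM 20 uM; 2 h RT; anti-H3K9me1 Ab 0.5 ug/mL + SA donor / anti-rabbit acceptor beads 20 ug/mL each, 10 min; AlphaScreen read.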
# HP1b binding inh – HTS for Inhibitors of HP1-beta Chromodomain Interactions with Methylated Histone Tails | Chromobox protein homolog 1 (Homo sapiens), P83916 | AlphaScreen HP1-beta / biotin-H3K9me3 peptide binding | Potency, µM (doses to about 114 µM), inactives show at the top dose activity change, negative = inhibition, most hits filed as inhibitors | 390,000 compounds, 0.56% hits | AID 540317, 2011; also: potency is read from the fitted curve at half-maximal effect; nearly all actives have a fitted effect of over 70% in size
#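 Compound inhibition of the preformed complex between 50 nM HP1-beta and 50 nM biotinylated H3K9me3 peptide was read by AlphaScreen. Buffer was PBS pH 7.4 with 0.01% Tween-20. Incubations ran 30 min at room temperature, with 10 ug/mL donor/acceptor beads.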
# Six1-Eya2 inh – qHTS Assay for Inhibitors of the Six1/Eya2 Interaction; Homeobox protein SIX1 (Homo sapiens) + Protein phosphatase EYA2 (Homo sapiens), …; AID 651725, 2012; AlphaScreen GST-Six1/His-Eya2 binding, biochemical; stronger effect = lower value; 360,000 compounds, 0.56% hits; activity change, % (test concentration not listed); in the data active = activity change below about -65%; inconclusive = mostly about -30% to -63%; also: % is scaled to controls: 0 for no effect and ±100 for the full control effect
#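 AlphaScreen with GST-Six1 and His-Eya2 (5X mix: 250 nM and 500 nM), glutathione donor and nickel acceptor beads; buffer 50 mM Tris pH 8.0, 300 mM NaCl, 1 mM TCEP; 1 h at 37 C in the dark.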
# BAZ2B block – qHTS Assay for Inhibitors of BAZ2B | AID 504333, 2011 | Potency, µM (top dose mostly 114 µM), for inactives: at the highest dose activity change, negative = inhibition, actives largely listed as inhibitors | AlphaScreen BAZ2B-H3K14Ac peptide displacement | Bromodomain adjacent to zinc finger domain protein 2B (Homo sapiens), Q9UIF8 | 360,000 compounds, 4.4% hits; also: potency is read from the fitted curve at half-maximal effect; % is scaled to controls: 0 for no effect and ±100 for the full control effect; nearly all actives have a fitted effect of over 60% in size
#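 AlphaScreen displacement of biotin-H3(5-23)K14Ac peptide (50 nM final) from BAZ2B (50 nM final) in PBS pH 7.4, 0.01% Tween-20; complex preformed 30 min RT, then compounds (top 110 uM) 30 min RT, beads 20 min dark.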
# The depositor's hits bear a star; ? = inconclusive; . = no result shown; ! = not confirmed by another sample; [ ] = another dose, or the depositor's remark. Unless noted, calls follow the shape of the dose curve; as a rule, active = well fitted inhibition curve with a large enough effect; inconclusive = small, poorly fitted or top-dose-only effect; inactive = no such curve, though single readings can be large or run the other way.
SMILES,CtBP-E1A inh,JMJD2A Tudor inh,G9a block,HP1b binding inh,Six1-Eya2 inh,BAZ2B block
COc1cc(CCC(=O)Nc2c(C(=O)N3CCN(c4ccccc4OC)CC3)oc3ccccc23)on1,-13.8,?,.,21.2%,-7.4,?
CCCCC(=O)Nc1cccc(OCc2cc(=O)n3ccccc3n2)c1,.,-15.6%,-3.2%[59 µM],18.1%[57 µM],.,0.3%
COc1ccc(C)cc1NC(=O)C1CCCN1C(=O)OCc1ccccc1 (centres undefined),-3.3,9.5%,7.5%[59 µM],41.0%,-5.4,-2.1%
Cc1ccc(-c2nnc(NC(=O)c3ccco3)o2)c(C)c1,-8.2,-14.5%,-34.5%,19.0%,5.6,?
CCOC(=O)C1CCCN(Cc2ccc(OCC)cc2)C1 (centres undefined),3.2,20µM*,8.91µM*,?,2.3,?
CC(C)(C)OC(=O)N/N=C/c1cc(N=Nc2ccccc2)ccc1O,-6.7,?,16.9%[59 µM],-24.5%,-27.0,?
COc1ccc(NC(=O)CN2CCN(CC(=O)Nc3ccccc3F)CC2)cc1OC,-3.5,-18.9%,44.7µM*!,33.8%,-2.5,-5.2%
CCCCN(C)CCCNC(=O)c1cc(=O)[nH]c2ccc(S(=O)(=O)N3CCCCC3C)cc12 (centres undefined),.,-16.6%,?,56.9%,3.5,-28.8%
COc1cccc([C@@H]2Oc3ccc(OC)cc3C(=O)[C@H]2OC(=O)NCc2ccc3c(c2)OCO3)c1,.,.,44.7µM*,.,.,-19.5%
CCCCCNC(=O)c1ccc2c(=O)n(CCCN3CCCC3=O)c(=S)[nH]c2c1,-9.3,-5.6%,6.31µM*,28.9%,-16.4,-12.4%
CCn1nc(NC(=O)c2ccco2)c2cc3ccccc3nc21,0.0,25.0%,7.94µM*,84.7%,-1.1,6.9%
Cc1ccc(C(=O)CSc2nc(C(C)C)nc3ccccc23)cc1,1.4,13.1%,30.8%,33.4%,1.8,69.7%
COc1ccc(C(C)(O)c2nc(-c3cnc4ccccc4c3)cs2)cc1 (centres undefined),-0.7,.,.,.,-5.3,.
CCOc1ccc(NC(=O)Nc2cccnc2)cc1,4.3,-2.7%,8.0%,34.8%,-6.0,-0.1%
COc1ccc(CN2CCN(C(=O)c3cccc4ccccc34)CC2)cc1Br,-16.0,17.8µM*,28.2µM*,-16.9%,-14.3,50.1µM*
CC(=O)NS(=O)(=O)c1ccc(Nc2ccc([N+](=O)[O-])c3nonc23)cc1,.,-2.0%,-14.3%[59 µM],-5.4%,-8.1,50.1µM*
O=C1C2C3C=CC(C2C(=O)N1c1ccc(O)cc1)C1C2C(=O)N(c4ccc(O)cc4)C(=O)C2C31 (centres undefined),-3.5,-15.1%,50.1µM*,27.2%,-4.3,-23.8%
Cc1scc(-c2n[nH]c(=S)n2Cc2ccccc2)c1C,-3.1,-4.9%,1.58µM*,21.0%,-1.1,-31.0%
O=C(CC1C(=O)NCCN1Cc1ccccc1C(F)(F)F)NCCN1CCOCC1 (centres undefined),4.2,-10.4%,44.7µM*,24.9%,-5.4,-36.3%
O=C(CSc1nc2c(c(=O)[nH]1)CCC2)Nc1cccc(O)c1,.,-9.3%,-37.3%[59 µM],33.2%,.,-20.1%
CO[C@@H]1[C@@H](OC2OC(C)C(OC3CC(C)(O)C(OC(=O)CC(C)C)C(C)O3)C(N(C)C)C2O)[C@@H](CC=O)C[C@@H](C)C(=O)/C=C\C2O[C@H]2C[C@@H](C)OC(=O)C[C@H]1OC(C)=O (some centres undefined),.,.,-4.8%[12.7 µM],.,.,.
CCCn1c(SCc2nc3sc(C)c(C)c3c(=O)[nH]2)nc2ccccc2c1=O,3.6,-13.2%,50.1µM*,24.2%,-2.6,-7.8%
COc1ccc(CCCc2nnc(SCC(=O)Nc3ccc(Cl)cc3)o2)cc1,.,?,-33.9%[59 µM],22.3%,.,-6.6%
COc1ccc(-n2c(Cc3cccn3C)nnc2SCC(=O)Nc2cccc(F)c2)cc1,-19.5,?,?,8.3%,-11.4,?
Cc1ccc(CCNC(=O)Cn2ncc3c(=O)oc4ccccc4c32)cc1,.,-12.6%,-31.4%[59 µM],16.7%,.,-35.5%
SMILES,CtBP-E1A inh,JMJD2A Tudor inh,G9a block,HP1b binding inh,Six1-Eya2 inh,BAZ2B block
Cc1ccc(N=Cc2c(O)c3ccccc3oc2=O)cc1F,7.9,-9.5%,35.5µM*,22.3%,-0.5,-15.9%
CCn1cc(S(=O)(=O)Nc2cc(C)ccc2F)cn1,11.8,-2.8%,47.9%,38.7%,6.1,-0.4%
CN(CC(=O)Nc1ccc(F)c(F)c1F)C(=O)C1CCCN1C(=O)c1cccs1 (centres undefined),-5.6,.,.,.,-7.3,.
O=[N+]([O-])c1ccc(O)c(Nc2ncnc3ccc(Br)cc23)c1,-1.0,-31.2%,?,?,-24.3,?
COc1ccc(N2CCN(CCCNC(=O)CCC(=O)N3CCOc4ccc(Cl)cc43)CC2)cc1,?,?,.,-17.2%,-18.0,31.6µM*
COc1cc(/C=C(/C#N)C(=O)Nc2ccccc2)ccc1OCc1ccc(C(=O)O)cc1,.,56.2µM*,?,-9.6%,0.0,56.2µM*
COc1ccc(/C=C(\C#N)C(=O)OCC(=O)Nc2c(C)cccc2C(C)C)cc1,5.8,-9.0%,-10.8%[59 µM],28.0%,-1.5,-35.4%
COC(=O)N1CCC2(CC1)CN(c1ccncc1)C2,.,.,2.3%[12.7 µM],.,.,.
CC1CCCC(N2CCN(C(=O)c3ccccc3F)CC2)C1 (centres undefined),8.1,-4.8%,-4.7%,39.8%,6.1,-2.2%
S=c1[nH]c(-c2ccccc2)cs1,0.8,22.4µM*,1.41µM*,?,-25.2,39.8µM*
O=S(=O)([O-])CCC[n+]1c(SCCCS(=O)(=O)O)sc2ccc(Cl)cc21,0.6,79.4µM*,25.1µM*,59.3%,1.8,?
Cn1cccc1/C=C1\CCc2ccccc2C1=O,?,44.7µM*,?,?,-25.4,39.8µM*
Cc1occc1C(=O)NCc1cccc(CNC(=O)c2ccoc2C)c1,-21.5,56.2µM*,22.4µM*,?,-15.2,50.1µM*
Oc1ccccc1C1Nc2cccc3cccc(c23)N1,-14.0,-19.2%[11.4 µM],-118.0%[59 µM],?,-5.0,35.5µM*
CCCN(CCC)C(=O)c1ccc2c(c1)S(=O)(=O)c1ccccc1C2=O,-9.0,?,79.4µM*,4.5%,-6.7,-33.5%
COc1ccc(Nc2nc(C)nc3c2nnn3Cc2ccccc2)cc1OC,-19.4,3.0%,-2.4%[59 µM],13.7%,-21.2,12.7%
Cc1cccc(-n2ccnc2SCC(=O)Nc2cccc3ccccc23)c1,.,31.6µM*,12.6µM*,?,.,15.8µM*
